The source of these data is PubChem BioAssay.

SMILES strings stand for the structures. Calls of active or inactive are those of the source.

Assay [1] is described as follows: compound effects on lung adenocarcinoma cell viability – A549, calcein-AM fluorescence, 48 h, basal, profiling panel (AID 1162). Conditions: higher = more signal.
A short description of assay [2]: compound effects on differentiated 3T3-L1 adipocyte viability – cell-based, 3T3-L1 adipocytes, calcein-AM fluorescence, 48 h, basal, profiling panel (AID 1163). Conditions: 3T3-L1 adipocytes viability, higher = more signal.
Assay [3] in a line: compound effects on hepatocellular carcinoma cell viability – HepG2, calcein-AM fluorescence, 48 h, basal, profiling panel (AID 1164). The conditions noted are these: higher = more signal.
Assay [4] can be described thus: compound effects on multiple myeloma cell viability – MM1S, calcein-AM fluorescence, 48 h, basal, profiling panel (AID 1165). Conditions: higher = more signal.
A short description of assay [5]: calcein-AM signal in unstimulated myeloma cells – cell-based, calcein-AM fluorescence, 48 h, PK04 Diversity Set, profiling panel (AID 1166).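 Further: cells grown under basal conditions without added stimulus.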 Conditions: RPMI8226 myeloma viability, higher = more signal.
A short description of assay [6]: JC-1 mitochondrial signal, unstimulated HepG2 cells – cell-based, JC-1 fluorescence, 24 h, 100 nL compound, profiling panel (AID 1167). The conditions noted are these: HepG2 mitochondrial potential, higher = more signal.
Assay [7] can be described thus: JC-1 mitochondrial signal, unstimulated adipocytes – cell-based, JC-1 fluorescence, 3T3-L1 adipocytes, 24 h, 100 nL compound, profiling panel (AID 1168). The conditions noted are these: JC-1 mitochondrial fluorescence, higher = more signal, called active from +8 up or from −8 down.
Assay [8] can be described thus: JC-1 mitochondrial signal, unstimulated myeloma cells – cell-based, JC-1 fluorescence, RPMI8226, 24 h, 100 nL compound, profiling panel (AID 1169). The conditions noted are these: JC-1 mitochondrial potential fluorescence, higher = more signal.
A short description of assay [9]: JC-1 mitochondrial signal, unstimulated MM1S myeloma – cell-based, JC-1 fluorescence, 24 h, 100 nL compound, profiling panel (AID 1170). Conditions: MM1S mitochondrial potential, higher = more signal.
Assay [10] in a line: resazurin metabolic signal in A549 cells – cell-based, resazurin fluorescence, 24 h, PK04 Diversity Set, profiling panel (AID 1171). Conditions: A549 viability, higher = more signal, called active from +8 up or from −8 down. For orientation: Alamar Blue is a resazurin reagent that responds to reducing activity.
Further: test concentration not given here.

With `O=C1C[C@@H](O)[C@@H](O)[C@@H]2[C@@H]3C(=O)N(c4ccc(F)cc4F)C(=O)[C@@H]3CC[C@H]12`, the z-score in assay [1] is -0.529; in [2], 1.42; in [3], 0.0181; in [4] it was -0.141; in assay [5], -0.0202; in [6], -0.541. Further, the z-score in assay [7] is -0.922 (inactive); in assay [8], 0.0715; in assay [9], 0.448; in assay [10], -0.715 (inactive).
Regarding `COc1ccc(COC(=O)NN=C2C[C@@H](O)[C@@H](O)[C@@H]3[C@@H]4C(=O)N([C@@H](C)c5ccccc5)C(=O)[C@@H]4CC[C@H]23)cc1`, the z-score in assay [1] was -0.0502; in assay [2] it was 0.155; in assay [3], -0.791; in assay [4] it was 0.145; in assay [5], -0.486; in assay [6], -0.888. In addition, the z-score is -0.653 (inactive) in assay [7], -0.0767 in [8], 0.493 in [9] and 0.541 (inactive) in [10].
As for `COC(=O)[C@H](C)NC(=O)CCC1CC(OC(=O)NCCc2ccc(F)cc2)CC2(CCCC(COC(=O)NCC3CCCCC3)O2)O1` (stereo not given in full), the z-score in [1] is -0.111; in assay [2], 0.851; in assay [3], -1.36; in [4], -0.574; in assay [5] it was -1.85; in [6], -0.717. Also, the z-score is 0.497 (inactive) in assay [7], 0.785 in assay [8], -0.771 in assay [9] and 0.541 (inactive) in assay [10].
For `Cc1cc(C)c(-c2cc([C@H](C)ON=C[C@@H](C)[C@H](OCc3ccccc3)C(C)C)on2)c(C)c1`, the z-score in assay [1] is 0.66; in [2], -0.0328; in assay [3] it was 0.163; in assay [4], 0.682; in assay [5], -0.234; in [6], 3.57. Further, the z-score in assay [7] was -0.508 (inactive); in assay [8], -0.149; in [9], -0.143; in assay [10], -0.0597 (inactive).
Consider `Cc1ccc(C(C)C)n1C(=O)OC(C)(C)C`, for which the z-score in assay [1] is 1.88; in [2] it was 0.0856; in assay [3], 0.577; in assay [4] it was 0.547; in assay [5] it was 0.228; in assay [6], -0.503. Further, the z-score in assay [7] was 0.499 (inactive); in assay [8], 0.68; in [9] it was 0.196; in assay [10], -1.47 (inactive).
Turning to `CCOC(=O)[C@H](Cc1ccccc1)NC(=O)CCC1CC(OC(=O)NCc2ccc3c(c2)OCO3)CC2(CCCC(COC(=O)NCCOC)O2)O1` (stereo not given in full), the z-score in assay [1] was 0.58; in [2] it was -0.182; in [3], -0.971; in [4], 1.05; in [5], -1.56; in assay [6] it was 0.724. The z-score in [7] was -0.844 (inactive); in assay [8], -0.817; in assay [9], -1.37; in [10], 0.32 (inactive).
For the compound `COC(=O)[C@H](C)NC(=O)CCC1CC(OC(=O)NCCc2ccc(F)cc2)CC2(CCCC(COC(=O)NCCOc3ccccc3)O2)O1` (stereo not given in full), the z-score is 0.401 in [1]; -0.506 in assay [2]; 0.696 in assay [3]; 0.546 in assay [4]; -0.475 in assay [5]; 1.17 in assay [6]. For the same compound, the z-score in assay [7] was 0.00171 (inactive); in [8], 0.606; in [9] it was -0.0736; in [10], 0.579 (inactive).
For the compound `O=C1C[C@@H](O)[C@@H](O)[C@@H]2[C@@H]3C(=O)N(Cc4ccccc4)C(=O)[C@@H]3CC[C@H]12`, the z-score in assay [1] is -0.801; in assay [2], 0.241; in assay [3], 0.175; in assay [4], -0.0999; in assay [5], 0.549; in assay [6], -0.511. In addition, the z-score in assay [7] is -0.919 (inactive); in assay [8], 0.0436; in assay [9] it was -0.281; in assay [10], -0.673 (inactive).
`COC(=O)[C@@H]1CC[C@H](C)[C@@H](c2ccc(C)cc2)N1C(=O)c1ccc(C=NO[C@@H](C)c2cc(-c3c(C)cc(C)cc3C)no2)cc1`: the z-score is 0.203 in assay [1]; -0.576 in assay [2]; 1.38 in assay [3]; -0.56 in assay [4]; 0.148 in [5]; 3.24 in assay [6]. In addition, the z-score in assay [7] was 0.161 (inactive); in [8], 0.239; in assay [9] it was -0.749; in assay [10] it was -0.462 (inactive).
With `C[C@H]1CC[C@H]2C(=O)O[C@H](CO)CN2[C@@H]1c1ccc(Br)cc1`, the z-score in [1] is 0.889; in assay [2], -0.214; in assay [3] it was 0.547; in assay [4] it was 0.349; in assay [5], -0.73; in assay [6], 0.0194. For the same compound, the z-score is -0.526 (inactive) in [7], 0.301 in assay [8], -0.434 in assay [9] and 0.581 (inactive) in [10].
Regarding `CC(=O)OC[C@H]1O[C@H](CC=NOC[C@@H](O)[C@H]2O[C@@H]3OC(C)(C)O[C@@H]3[C@H]2O)C=C[C@@H]1OC(C)=O`, the z-score in assay [1] is 0.873; in [2] it was -1; in assay [3], -0.188; in assay [4], 0.494; in assay [5], -0.594; in assay [6], 0.218. Also, the z-score is 0.555 (inactive) in [7], 0.632 in assay [8], -0.527 in [9] and 0.0766 (inactive) in assay [10].
As for `COC(=O)[C@H](CCSC)NC(=O)CC=C[C@@H](C)CO`, the z-score in assay [1] was -0.493; in assay [2] it was -0.169; in [3], 0.0826; in assay [4], -1.12; in assay [5], -0.581; in assay [6], 0.705. Further, the z-score in assay [7] is -0.645 (inactive); in assay [8] it was -0.545; in assay [9] it was -1.62; in assay [10], -0.812 (inactive).
`COC(=O)[C@H](C)NC(=O)CCC1CC(OC(=O)NCc2ccc3c(c2)OCO3)CC2(CCCC(COC(=O)NCCc3ccc(Cl)cc3)O2)O1` (stereo not given in full): the z-score is -0.508 in assay [1]; 0.38 in assay [2]; -0.796 in assay [3]; -0.99 in [4]; -1.27 in assay [5]; 0.718 in assay [6]. The z-score is -0.527 (inactive) in assay [7], -0.342 in assay [8], -0.864 in assay [9] and 1.02 (inactive) in assay [10].
Consider `COC(=O)[C@@H]1CC[C@H](C)[C@@H](c2ccc(C)cc2)N1C(=O)c1ccc(C=NOC[C@@H](O)[C@H]2O[C@@H]3OC(C)(C)O[C@@H]3[C@H]2O)cc1`, for which the z-score is 0.685 in [1]; -0.175 in [2]; -0.827 in assay [3]; -0.546 in assay [4]; -0.525 in assay [5]; -0.874 in assay [6]. Moreover, the z-score in [7] was -0.269 (inactive); in assay [8], -1; in assay [9], -0.732; in assay [10], -0.089 (inactive).
